This is one part of a sample in which hits are shown more often than they occur.
IL-1B inflam inh: blocks inflammasome-driven IL-1 beta release. THP-1 LPS/ATP IL-1B secretion, AlphaLISA, 16 h; hits give low values. activity change, % at 57.5 µM. actives 4.7% (n = 360,000). AID 743279; in the data active means activity change below about -50%; inconclusive means mostly about -30% to -49%
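THP-1 cells pretreated 1 hr with compounds (up to 57.5 uM final), then stimulated with LPS (250 ng/mL final) plus ATP (1.25 mM final); secreted IL-1B measured by AlphaLISA after 16 hr, decreased signal indicating inhibition.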
TDP1 cell noCPT: qHTS for Inhibitors of human tyrosyl-DNA phosphodiesterase 1 (TDP1): qHTS in cells in absence of CPT | DT40 Tdp1-/- hTDP1 cells, no CPT, ATP luminescence, 48 h | Potency, µM (highest dose often 46.2 µM), for inactives: at the top dose activity change, negative = growth inhibition, most hits filed as inhibitors | actives 15% (n = 420,000); further: potency means the concentration at half of the fitted maximal effect; nearly all actives have a fitted effect of over 55% in size
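Chicken DT40 Tdp1-/- cells complemented with human TDP1, screened without camptothecin (DMSO vehicle only), 400 cells/well. Compounds pin-transferred, cells incubated at 37 °C for at least 48 hr. Growth read as ATP-dependent luminescence (CellTiter-Glo, 30 min at RT).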
HT1080NT lethal: kills 2HG-producing HT-1080-NT fibrosarcoma cells; HT-1080-NT fibrosarcoma viability, CellTiter-Glo ATP luminescence, 48 h; Potency, µM (highest dose often 46.1 µM), for the others: at the top dose activity, negative = less viability, hits mostly cytotoxic; actives 1.6% (n = 360,000);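 further: NT is the 2HG producing partner of a matched IDH1 knockdown line; potency means the concentration at half of the fitted maximal effect; 0% = DMSO-treated cells and -100% = media-only wells without cells; nearly all actives have a fitted effect of over 55% in size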
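Viability by CellTiter-Glo luminescence after 48 h compound exposure at 37C of HT-1080-NT cells (750/well, RPMI, 5% FBS). % activity scaled between DMSO wells and medium-only wells, then curve-fitted and categorized by curve class.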
DT40 TDP1 CPT: DT40-hTDP1 cell growth loss with CPT; chicken DT40 Tdp1-/-;hTDP1 cells + 20 nM CPT, ATP luminescence, 48 h; AID 686979; actives 12% (n = 420,000); Potency, µM (doses to about 46.2 µM), inactives show at the highest dose activity change, negative = growth inhibition, usual class: inhibitors; further: potency means the concentration at half of the fitted maximal effect; nearly all actives have a fitted effect of over 55% in size
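Chicken DT40 Tdp1-/- cells stably complemented with human TDP1 were seeded at 400 cells/well in medium containing 20 nM camptothecin, exposed to pin-transferred compounds, and grown at 37 °C for at least 48 hr. Viability was read as ATP luminescence.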
ALOX12 inh: inhibitors of human 12S-lipoxygenase ALOX12; Potency, µM (highest dose often 108 µM), without a hit: at the highest dose activity change, negative = inhibition, actives largely listed as inhibitors; purified 12hLO, xylenol orange hydroperoxide absorbance; actives 1.1% (n = 580,000); AID 1671190; further: potency means the concentration at half of the fitted maximal effect
Target sequence (P18054 whole entry, looked up): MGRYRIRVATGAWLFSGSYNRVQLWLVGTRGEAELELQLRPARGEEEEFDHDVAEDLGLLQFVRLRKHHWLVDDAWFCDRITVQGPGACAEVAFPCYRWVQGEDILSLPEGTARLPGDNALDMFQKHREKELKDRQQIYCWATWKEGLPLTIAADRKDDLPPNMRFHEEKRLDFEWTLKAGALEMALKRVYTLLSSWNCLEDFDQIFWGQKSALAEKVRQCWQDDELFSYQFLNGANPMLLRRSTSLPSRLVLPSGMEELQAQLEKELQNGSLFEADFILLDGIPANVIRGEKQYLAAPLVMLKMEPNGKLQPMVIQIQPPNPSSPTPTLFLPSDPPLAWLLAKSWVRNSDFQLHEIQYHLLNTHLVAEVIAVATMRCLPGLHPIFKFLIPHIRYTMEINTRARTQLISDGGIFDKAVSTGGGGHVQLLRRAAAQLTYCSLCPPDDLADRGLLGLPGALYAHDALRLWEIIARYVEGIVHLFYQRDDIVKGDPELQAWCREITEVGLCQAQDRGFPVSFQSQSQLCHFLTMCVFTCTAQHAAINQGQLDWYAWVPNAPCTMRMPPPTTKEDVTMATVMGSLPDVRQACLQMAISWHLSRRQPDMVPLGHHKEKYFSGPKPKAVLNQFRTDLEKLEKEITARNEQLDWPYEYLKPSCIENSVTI
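Purified human 12hLO (150 nM final) in 25 mM Hepes, 0.01% Triton X-100, pH 7.0 was preincubated 15 min at room temperature with compound. Then 40 uM arachidonic acid was added, 30 min. Hydroperoxide was read by Fe-XO absorbance ratio 573/405 nm.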
HT1080 IDH1KD tx: HT-1080 IDH1 knockdown cell toxicity (counter line); HT-1080 IDH1 knockdown viability, ATP luminescence, 48 h; Potency, µM (doses to about 46.1 µM), for the others: at the top dose activity, negative = toxicity, hits mostly cytotoxic; AID 686971; actives 2% (n = 360,000);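 further: potency means the concentration at half of the fitted maximal effect; 0% = DMSO wells and -100% = cell-free medium wells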
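In this qHTS, HT-1080 cells depleted of IDH1 are exposed for 48 h at 37 °C to compound titrations. Toxicity is scored from CellTiter-Glo luminescence, with DMSO as full viability and medium alone as none.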
* hit, by the source's call; ? = inconclusive; · = no result shown; [ ] = remark or other dose. Unless noted, the call rests on the fitted dose curve; in most records, active means well fitted curve in the direction sought with a large enough effect; inconclusive means small, poorly fitted or top-dose-only effect, or another doubt; inactive means no such curve, though single readings can be large; an effect the other way counts as inactive or inconclusive. Unless noted, on the % scale 0 is the no-effect control and ±100 the full control effect.

SMILES	IL-1B inflam inh	TDP1 cell noCPT	HT1080NT lethal	DT40 TDP1 CPT	ALOX12 inh	HT1080 IDH1KD tx
Cn1c(SCC(=O)N2CCc3ccccc32)nnc1-c1cccc(F)c1	·	·	·	·	6%	·
O=C(N/N=C/c1ccc(Br)cc1)c1ccccc1-n1cccc1	32	16µM*	?	?	-18%	11µM*
Cc1nn(-c2ccccc2)c2nc(C(Cl)(Cl)Cl)[nH]c(=O)c12	19	?	-18%	-30%	?	-13%
CCCCCCCCCCCCS(=O)(=O)CCS(=O)(=O)OCC(F)(F)C(F)F	·	·	·	·	26%	·
CC[N+](C)(CC)CC(=O)OCC1C(C)C=C(C)CC1C (stereo unspecified)	-11	8.2µM*	11%	?	?	5%
O=C(NCCCn1ccnc1)C(=O)NCC(c1cccnc1)N1CCN(c2ccc(F)cc2)CC1 (stereo unspecified)	6	?	10%	?	·	2%
COc1ccc(N=C2S[C@H]3[C@H]([C@@H](O)[C@H](O)C[C@@H]3C(N)=O)N2Cc2ccc(-c3ccccn3)cc2)cc1	·	·	·	·	-24%	·
COc1ccc2c(c1)OC[C@H]1[C@H]2N2C(=O)CN(Cc3ccc(Cl)cc3)C(=O)[C@@]2(C)[C@H]1c1ccccc1	?	?	-6%	8.2µM*	?	-1%
CCC(CC)c1nnc(NC(=O)c2cccnc2SC)s1	17	-3%	9%	-7%	18%	15%
Cc1ccc(-c2ccc(=O)n(CC(=O)NCCc3ccccc3)n2)cc1	·	-27%	·	-6%	-11%	·
O=C(CN1CCC(c2nc3ccccc3s2)CC1)NCc1cccs1	-22	18µM*	10µM*	?	14%	?
O=C(CCS(=O)(=O)c1ccccc1)Nc1cccc(-c2nc3ccccc3s2)c1	103	18µM*	-12%	?	2%	-29%
Cc1ccccc1-n1c(SCC(=O)N2CCOCC2)nc(O)c(Cc2ccccc2)c1=O	19	5%	13%	-4%	28%	6%
CCC(=O)N1CCC(C(NC(=O)c2ccccc2C)C(=O)NCC(C)C)CC1 (stereo unspecified)	·	·	·	·	-5%	·
CCNC(=O)NC(=O)COC(=O)c1cc(-c2ccco2)nc2ccccc12	·	·	·	·	6.3µM*	·
CCN(CCCNC(=O)c1cc2c(=O)[nH]c3ccc(C)cc3c2s1)Cc1ccccc1	·	4.6µM*	·	7.3µM*	?	·
Cc1ccc(CN2CCN(/N=C/c3ccc(C(F)(F)F)cc3)CC2)cc1	-4	?	-10%	?	-23%	-7%
CCCc1c(-c2cccc(F)c2)ncn1Cc1ccccc1OC	19	8.2µM*	?	9.2µM*	-17%	?
Cc1ccc(NC(=O)CN2CCN(C(=O)CCNC(=O)c3ccc(C(C)(C)C)cc3)CC2)cc1	·	·	·	·	2%	·
CCc1ccc(N(CC(=O)NC)S(C)(=O)=O)cc1	7	-2%	22%	-7%	47%	15%
CC(C)NC(=O)CCC1NC(=O)N(CCc2c[nH]c3ccc(F)cc23)C1=O (stereo unspecified)	·	·	·	·	1%	·
CC(C)NC(=O)N1CC2ON=C(C(=O)N3CCOCC3)C2C1 (stereo unspecified)	·	·	·	·	6%[6.33 µM]	·
N#Cc1ccc(C(=O)NCc2nnc3ccc(-c4ccccc4)nn23)cc1	·	·	·	·	4%	·
CCOc1ccc(NC(=O)c2ccccc2NS(=O)(=O)c2ccc(F)cc2)c([N+](=O)[O-])c1	?	?	-11%	23µM*	?	-1%
Cc1ccc(C2=Nc3ccccc3SC(c3cccc([N+](=O)[O-])c3)C2)cc1 (stereo unspecified)	-17	16µM*	8%	?	-26%	7%
SMILES	IL-1B inflam inh	TDP1 cell noCPT	HT1080NT lethal	DT40 TDP1 CPT	ALOX12 inh	HT1080 IDH1KD tx
CC(=O)Nc1cccc(NC(=O)C(=O)N2CCN(C(=O)c3cc4ccccc4[nH]3)CC2)c1	·	·	·	·	-1%	·
COc1ccccc1/C=C1\S/C(=N/NC(=O)c2cccc(Br)c2)NC1=O	-13	21µM*	?	?	2%	?
ON=C1C2CC=C(c3ccccc3)C1CCC2 (stereo unspecified)	-58*	-26%	-1%	?	?	3%
COc1ccc(-c2sc(Nc3ccccc3)n[n+]2-c2ccccc2)cc1Br	?	15µM*	-20%	23µM*	?	-26%
CCn1c(-c2cc(-c3cc(C)ccc3C)nc3ccccc23)n[nH]c1=S	-7	?	1%	?	-19%	10%
OC(c1ccccc1)(c1nc(-c2cc3ccccc3o2)cs1)C(F)(F)F (stereo unspecified)	0	16µM*	16µM*	21µM*	?	?
CC1CCc2c(sc(NC(=O)COc3ccccc3)c2C(=O)Nc2ccccc2Cl)C1 (stereo unspecified)	·	-19%	·	4%	2%	·
Fc1ccc2[nH]c3c(N4CCc5ccccc5C4)ncnc3c2c1	?	1.8µM*	10µM*	1.8µM*	134%	2.6µM*
CNC(=O)C[C@H]1C(=O)N(CCc2ccccc2)C[C@@H]1CSC	13	3%	8%	7%	35%	3%
CCCNC(=O)c1cccc(S(=O)(=O)N2CC3(C)CC2CC(C)(C)C3)c1 (stereo unspecified)	2	?	-8%	?	-9%	-13%

From PubChem BioAssay
